Here are results for 40 molecules from PubChem BioAssay.

The source made the active and inactive calls. How the calls were made is not given here.

The target of the test is Pantothenate synthetase (Mycobacterium tuberculosis (strain ATCC 25618 / H37Rv)) (UniProt P9WIL5). Description: Recombinant Mtb pantothenate synthetase (PanC) inhibitors, coupled enzyme, confirmatory (AID 375).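 Further: 0% = full reaction with vehicle and 100% = no enzyme background.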 As to conditions: coupled enzyme assay; at 10 µM, stronger effect = higher value.
Sequence of Pantothenate synthetase (Mycobacterium tuberculosis (strain ATCC 25618 / H37Rv)) (P9WIL5 whole entry, looked up): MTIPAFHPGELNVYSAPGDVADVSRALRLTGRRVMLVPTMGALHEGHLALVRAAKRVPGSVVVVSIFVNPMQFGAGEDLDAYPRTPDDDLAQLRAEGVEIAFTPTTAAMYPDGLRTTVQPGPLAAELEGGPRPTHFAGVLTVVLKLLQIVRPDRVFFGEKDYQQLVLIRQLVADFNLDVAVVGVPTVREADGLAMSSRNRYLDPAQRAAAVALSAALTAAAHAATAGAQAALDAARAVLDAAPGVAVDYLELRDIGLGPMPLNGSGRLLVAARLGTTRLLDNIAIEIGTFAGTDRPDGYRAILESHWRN
Usually inhibition stands for the share of the control response that was lost under treatment. On to `Cc1ccc(NC(=O)C2CCCN(S(=O)(=O)c3cnc[nH]3)C2)cc1F` (stereo not given), for which the inhibition was 0% (inactive).
With `Cc1cccc(C)c1OCC(=O)Nc1cccc(NC(=O)c2ccco2)c1`, the inhibition was 12% (inactive).
Consider `O=S(=O)(Nc1ncccn1)c1ccc(Nc2ncnc3ccccc23)cc1`, for which the inhibition was 6% (inactive).
With `O=C(CSc1n[nH]c(=O)[nH]c1=O)c1ccccc1`, the inhibition was 0% (inactive).
The value for `COc1ccc2c(c1)c1c(n2C(C)=O)C(OC(C)=O)=NCC1` was 0% (inactive); that for `CC(=O)c1sc(NC(=O)C2COc3ccccc3O2)nc1C` (stereo not given) was 3% (inactive); that for `Brc1ccc2[nH]ncc2c1` was 10% (inactive).
The value for `COC1=CC(=O)CC(C)C12Oc1c(Cl)c(OC)cc(OC)c1C2=O` (stereo not given) was 0% (inactive).
The value for `Cc1cccc(OCc2nc(C#N)c(NCCN(C)C)o2)c1` was 1% (inactive).
With `CC1=CC2=C(OC1N(C)C)c1cccc3cccc(c13)C2=O` (stereo not given), the inhibition is 5% (inactive).
The value for `Cc1csc2nc3ccccc3c(=O)n12` was 11% (inactive).
The value for `CCc1nnc(NC(=O)CN2CCN(c3ccccc3OC)CC2)s1` was 4% (inactive); that for `Cc1cc(NC(=O)CSc2nccn2-c2ccc(Cl)cc2)no1` was 0% (inactive).
The value for `OCCOCCN1CCN(C(c2ccccc2)c2ccc(Cl)cc2)CC1` (stereo not given) was 1% (inactive); that for `CCOc1cc(-c2nc3ccccn3c2NCC2CCCO2)ccc1O` (stereo not given) was 0% (inactive); that for `O=C(CSc1nnc(CNC(=O)c2cccs2)o1)Nc1cccc(C(F)(F)F)c1` was 0% (inactive).
As for `Cc1nnc(SCC(=O)Nc2sc3c(c2C#N)CCCC3)[nH]c1=O`, the inhibition is 0% (inactive).
The value for `CN(C1CCS(=O)(=O)C1)S(=O)C12CC3CC(CC(C3)C1)C2` (stereo not given) was 3% (inactive); that for `CC(=O)Nc1nc(-c2ccccc2)nc(C)c1C(C)=O` was 1% (inactive).
The value for `CS(=O)(=O)NCC(c1cccnc1)N1CCN(c2ccc(F)cc2)CC1` (stereo not given) was 1% (inactive); that for `COc1cccc(CN2C(=O)C3(C(C#N)=C(N)OC4=C3C(=O)CCC4)c3ccccc32)c1` (stereo not given) was 0% (inactive).
The value for `C=CCc1ccccc1OCCCCN1CCCC1` was 0% (inactive); that for `Cc1nn(-c2ccccc2)c2c1C(O)n1c(nc3ccccc31)S2` (stereo not given) was 2% (inactive).
For the molecule `O=C(NC1CCCCC1)N(Cc1ccccc1)Cc1ccco1`, the inhibition was 1% (inactive).
Regarding `COc1ccc(-n2ccnc2SCC(=O)NCc2ccc3c(c2)OCO3)cc1`, the inhibition was 1% (inactive).
The value for `COc1c(S(=O)(=O)n2nc(C)cc2C)ccc(Cl)c1Cl` was 3% (inactive); that for `Cc1ccc(NC(=O)Cn2cccc2)cc1Cl` was 0% (inactive).
As for `Cn1c(SCC(=O)Nc2ccc3c(c2)oc2ccccc23)nnc1-c1ccccc1`, the inhibition was 5% (inactive).
The value for `COC(=O)c1ccc(-c2sc3nc(N4CCOCC4)c4c(c3c2N)CCCC4)o1` was 0% (inactive); that for `O=C(Cn1cnc2sc(-c3ccccc3)cc2c1=O)N1CCOCC1` was 9% (inactive); that for `Cc1nnc(SCCCn2c(N3CCCCC3)nc3c2c(=O)[nH]c(=O)n3C)s1` was 0% (inactive).
The value for `Nc1cc(-c2ccc(Br)cc2)nn1S(=O)(=O)c1ccccc1` was 2% (inactive).
Turning to `Clc1ccc(Cl)c(-c2ccc(/C=N/c3ncn[nH]3)o2)c1`, the inhibition is 4% (inactive).
The value for `Cc1cc(NS(=O)(=O)c2ccccc2)no1` was 1% (inactive); that for `Cc1nn(-c2ccccc2)c2[nH]c(C(F)(F)F)cc(=O)c12` was 1% (inactive); that for `CCOC(=O)c1nnc(-c2ccccc2)o1` was 2% (inactive).
`Cc1cccc(CCNC(=O)CCc2nc(-c3ccccc3F)no2)c1`: the inhibition is 0% (inactive).
For the molecule `CCSc1nnc(NC(=O)CSc2nnc(Cc3cccn3C)n2-c2ccc(C)cc2)s1`, the inhibition is 5% (inactive).
The value for `Cc1cccc(NC(=O)c2cc3n(n2)C(C(F)(F)F)CC(c2ccc4c(c2)OCO4)N3)c1` (stereo not given) was 4% (inactive).
With `O=C1C2C3C=CC(C3)C2C(=O)N1CNc1ccc(O)cc1` (stereo not given), the inhibition was 3% (inactive).
